Assay outcomes from PubChem.
The full list was thinned out, with hits kept by preference.
KDM5B inh – KDM5B demethylase inhibition; Q9UGL1; KDM5B demethylase, FDH-coupled NADH fluorescence (FDH is formaldehyde dehydrogenase); Potency, µM (series often up to 57.7 µM), usual class: inhibitors; 220,000 compounds, 2.6% hits; AID 1347165; active means well fitted inhibition curve with a large enough effect; further: 0% is about no effect; nearly all actives have a fitted effect of over 70% in size
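Coupled FDH/NAD⁺ fluorescence readout. KDM5BΔAP 200 nM final; compound titration, 10 min RT preincubation; substrate mix 12.5 µM H3K4me3, 25 µM 2-OG, 50 µM Fe(II), 100 µM ascorbate, 0.25 mM NAD⁺, 0.25 U/mL FDH; ΔRFU over 30 min.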
Active calls of the source: *; i = inactive. Potency means the concentration at half of the fitted maximal effect.

SMILES	KDM5B inh
CN(C)C[C@@H]1CN(c2ccncn2)C[C@H]1NC(=O)c1c(F)cccc1F	i
C/C(=N\Nc1ccc([N+](=O)[O-])cc1)c1ccc(C)cc1C	i
O=C(Nc1ccnn1Cc1ccccc1)c1cc(=O)c2cc(Cl)ccc2o1	i
Cc1ccc(C)c(-c2cc3c(=O)n(CCNC(=O)Cc4cccs4)ccn3n2)c1	i
O=C(NC1CCCc2ccccc21)C(c1ccccc1)c1ccccc1 (stereo not given)	i
Cc1cc(C(=O)NCc2ccc(F)cc2)n(-c2ccccc2)n1	i
O=C(O)CCn1ncc2cc(OCC3CCN(C(=O)C4CC4)CC3)ccc21	i
CCN1CCCC1CNC(=O)C1CCN(c2nc(Cl)nc3nc[nH]c23)CC1 (stereo not given)	i
O=C1NC2(CCN(Cc3ccccc3)CC2)Oc2ccccc21	i
COCC1CN(C)CC12CCN(Cc1cc(C)nn1C)CC2 (stereo not given)	i
COc1ccc(C(=O)N2CCN(c3cc(C(F)(F)F)ncn3)CC2)cc1F	i
COCc1ccc2c(c1)c(OC(C)(C)C(=O)NCCCn1ccnc1)nn2Cc1cccc(OC)c1	22µM*
CC(C(=O)NC(C)(C)C)N(c1ccc(F)cc1)S(C)(=O)=O (stereo not given)	i
NC(=O)c1ccc(OC2CCN(C(=O)C3CCC3)CC2)nc1	i
CCc1nc2c(NS(=O)(=O)c3cccnc3)cccn2n1	i
CSC1=N/C(=C\c2cccc(OC(C)=O)c2)C(=O)S1	i
CCCN1C(C(C)=O)=C(OC(=O)CC)c2ccccc2S1(=O)=O	i
O=C(NCC1CNCCOC1)NC1CCCCC1 (stereo not given)	i
N#CC1CCN(C(=O)c2ccc3nnc(-c4cccc(OC(F)(F)F)c4)n3c2)CC1	i
Cc1noc(C)c1-c1cc2cc(C(C)C)oc2c(NCCN2CCOCC2)n1	i
COc1ccc(CN2C(=O)CO[C@H]3CN(c4nccc(C)n4)C[C@H]32)cc1	35µM*
CCC(=O)N1CCCC(Cc2nc(C3CCOCC3)no2)C1 (stereo not given)	i
O=C(CCNC(=O)C1CCCC1)NC1CCCCCC1	i
O=C(c1cc(Br)cn2ccnc12)N1CCC(N2CCCCCC2=O)CC1	25µM*
O=C(c1ccncc1)N1CC[C@H](c2nnc(-c3ccncc3)o2)C1	i
SMILES	KDM5B inh
COc1ccc(-c2noc([C@@H]3CCCN3C(=O)Cc3ccccc3)n2)cc1	i
CN(C)C(CNC(=O)c1cn(C2CCC(N)CC2)nn1)c1ccccn1 (stereo not given)	i
Cc1ccc(NC(=O)COc2ncnc3ccc(Br)cc23)c([N+](=O)[O-])c1	i
CCOC(=O)N1CCN(C(C(=O)O)c2c[nH]c3ccc(C)cc23)CC1 (stereo not given)	i
O=S1(=O)NCC2(CCCN(CCc3ccccc3)C2)Oc2ncccc21 (stereo not given)	i
CC1CCN(CC2CCCN(C(=O)C3(c4ccccc4)CC3)CC2)CC1 (stereo not given)	i
Cc1ccc(OCC(=O)Nc2ccc3oc(-c4ccccc4)nc3c2)c(C)c1	i
NCc1ccc2[nH]ccc2c1	i
CC(C)(C)NC(=O)NC(=O)CSc1nc(C2CC2)nc2ccccc12	i
CCN1CCN(C(=O)c2ccc(-c3nnc4ccc(NC(=O)C5CCC5)cn34)cc2)CC1	20µM*
O=C1CC(c2noc(-c3ccc(-c4ccccc4)cc3)n2)CN1c1ccc(F)cc1 (stereo not given)	32µM*
O=C(NCCc1cccs1)C1CC=CCC1 (stereo not given)	i
COc1ncccc1-c1nccc2c(=O)cc(N(C)C3CCOCC3)oc12	i
O=C(NCCN1CCCCCC1)C1CC=CCC1 (stereo not given)	i
Cc1ccc(C)c(NC(=O)c2cc3c(N4CCSCC4)nc(C)cn3n2)c1	32µM*
Cc1nc(-c2cccc(Cl)c2)n(Cc2nc(-c3ccc(OC(C)C)cc3)oc2C)c(=O)c1CCO	11µM*
Cc1ccc(C(=O)N2CCCC3(C2)Nc2cccnc2NC3=NCc2ccccc2)cn1 (stereo not given)	28µM*
COC(=O)CC(NC(=O)CCc1cc(OC)ccc1OC)c1cccs1 (stereo not given)	i
CSc1ncc(C(=O)N2CCN(c3ccc(F)cc3)CC2)c(C)n1	i
COc1cccc(NC(=O)CCc2ncc(-c3ccccc3)o2)c1	i
COc1ccccc1-c1cc(C(=O)NCc2cccnc2)c2c(c1)N(C)CCO2	40µM*
COCCNC(=O)CC(c1ccc(Cl)cc1)c1c[nH]c2ccc([N+](=O)[O-])cc12 (stereo not given)	i
OCC1CN(c2ncccn2)CC12CCN(Cc1ccco1)CC2 (stereo not given)	28µM*
Cc1cccc(C(=O)N2CCCC3(C2)NC(=O)N(Cc2ccccc2)C3=O)c1 (stereo not given)	i
COCCNc1cc2c(cn1)CN(Cc1ccccc1)CCN2	i
SMILES	KDM5B inh
COc1ccccc1-c1cc2c(ccn2C)c(C(=O)NCCN2CCNC2=O)n1	i
Cc1c(CN(C)C(=O)c2cc(-c3ccccc3)nc3ccc(Br)cc23)cnn1C	i
Cc1ccc(-c2cn3c(n2)N(C(=O)c2cnn4cccnc24)CCC3)cc1	i
COc1ccc(-c2nc(C3CC(=O)N(c4ccc(C)cc4)C3)no2)cc1 (stereo not given)	i
C#CCNC(=O)c1nc(-c2ccc([S+](C)(=O)[O-])cc2)c2ccccn12	i
CC(C)c1ccc(CC(=O)N2CCCc3ncc(C(=O)Nc4ccccn4)cc32)cc1	i
COC(=O)N1CCc2nc(-c3ccc(OC)cc3)nc(-c3ccccc3)c2C1	i
Cc1cc(F)ccc1-c1[nH]nc2ncc(-c3cn[nH]c3)nc12	28µM*
CCc1c(C)sc(NC(=O)CSc2ccccc2)c1C#N	i
CC(C)CN1C(=O)C(=O)N(Cc2ncc(-c3ccc(Cl)cc3)o2)C1=O	i
COc1cccc(CN2CCNc3cnc(OCc4cccnc4)cc3C2)c1	35µM*
CCCCn1c(=O)[nH]c(=O)c2c1nc(CN1CCN(S(=O)(=O)c3ccc(C)cc3)CC1)n2CC	i
Cc1ccc(OCCNC(=O)c2cc(C3CC3)nc3ccccc23)cc1	i
Cn1c(=O)c2c(nc(Sc3ccccc3N)n2Cc2ccc(F)cc2)n(C)c1=O	i
CCNC(=O)N1CC(Oc2cccc(-c3nc(C)no3)c2)C1	i
COCC(=O)NC[C@@H]1C=C(C)[C@H](CC(=O)N2CCCC2)C[C@H]1C(C)C	i
COC(=O)c1ccc(/C=N/Nc2ccc(S(N)(=O)=O)cc2[N+](=O)[O-])cc1	i
O=C(c1ccccc1)N1Cc2[nH]cnc2C[C@H]1c1nc(-c2ccc(Cl)cc2)no1	i
Cc1ccc(-c2nn(CC(=O)Nc3ccc(F)cc3)c(=O)c3ccccc23)cc1	i
COc1ccc(CC(=O)N2CCN(c3cc(-c4ccccc4)[nH]n3)CC2)cc1	i
Cc1ccc(CNC(=O)CSc2nc3cc4c(cc3c(=O)n2Cc2ccco2)OCO4)cc1	i
C=CCSc1ccccc1NS(=O)(=O)c1ccc(S(=O)(=O)N(CC)CC)cc1	i
N#Cc1cccc(NC(=O)N2CCN(c3ncccc3Cl)CC2)c1	i
COc1ccc(-c2cc3c(=O)n(CCNC(=O)c4cc(OC)cc(OC)c4)ccn3n2)cc1	i
O=C1NC(C(=O)NCc2ccco2)Cn2cccc21 (stereo not given)	i
Cc1ccc(CNCCN2CCCC2)cc1C	i
Cc1noc(-c2ccn3c(CNC(=O)c4cccc5[nH]ccc45)nnc3c2)n1	25µM*
CCCc1cc(-c2nc3c([nH]2)CC(c2ccccc2OC)CNC3=O)on1 (stereo not given)	i
